A selection: hits, their analogues and other compounds. The true share with any hit is near 1.8%.
ARNT TACC3 PPI – disruptors of human ARNT/TACC3 interaction | AlphaScreen His-ARNT PAS-B/GST-TACC3 binding, luminescence; TACC3 fragment carries E629A point mutation | Q9Y6A5 | 0.66% of 390,000 active | inhibition, % at 9.99 µM;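 active = mean inhibition of replicates at least 50% and at least half of replicates each reaching 50%; inconclusive = half or more replicates reach 50% but mean below 50%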;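 note: 0% = complete ARNT plus TACC3 wells and 100% = ARNT alone without TACC3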
Bfl-1 A1 inh – inhibitors of the anti-apoptotic protein A1, read as caspase activation. 0.066% of 330,000 active. MEF A1-2A-BIM cells, Caspase-Glo 3/7 luminescence, 3 h; percent of clofoctol response, vehicle zero. caspase activation, % (concentration not given with the values);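 active = over half of replicate activation scores above 10%, or exactly half above 10 with the replicate mean above 10; inconclusive = replicate mean below 10 yet half the replicates above 10; inactive = over half of replicates below 10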
AI-2 QS mod – modulates the Vibrio harveyi AI-2 quorum sensing system. Vibrio harveyi JMH597 AI-2 luminescence/OD600 ratio, 9 h; active compounds read low; strain lacks LuxN and CqsS sensors; 0 = neutral-control median. activity change, % at 7.5 µM. 0.4% of 300,000 active. AID 2094; in the data active = activity change below about -75%, passing the limit was not always enough; inconclusive = no clear call, values can overlap the other calls;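 note: luminescence divided by OD600 gain over 9 h not by final OD600 alone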
SUMO Mot1 rescue – SUMOylation pathway inhibition by Mot1-301 growth rescue; 1% of 320,000 active; AID 2716; S. cerevisiae Mot1-301 growth rescue, ATP luminescence, 38.5C; percent above DMSO median, 100 means doubled; growth rescue, % at 18.8 µM;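 active = every valid replicate shows activation above 250% relative to neutral control wells; inactive = the rest, any valid replicate at or below 250%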;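 note: OY570 slx delta 5 strain wells were the positive control but not used for scaling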
aDG glyco act – alpha-DG glycosylation activation | Pro5-aDG cells, alpha-DG glycosylation AlphaScreen (IIH6); 0% Pro5, 100% B10-LARGE cell signal | activation, % at 10 µM | 0.22% of 360,000 active;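 active = activation of at least 8% versus controls, or a plate z-score of at least 8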;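 note: Pro5 are CHO cells carrying HIG-tagged alpha-DG that lacks glycosylation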
* = called active by the depositor; ? = inconclusive; . = not tested or not shown; + = active, no number.

SMILES	ARNT TACC3 PPI	Bfl-1 A1 inh	AI-2 QS mod	SUMO Mot1 rescue	aDG glyco act
COc1ccc(N2C(=O)CC(Nc3ccc(C)cc3)C2=O)cc1 (stereo unspecified)	17	1	-5	.	0
CCCN(C(=O)CN1C(=O)NC2(CCCCCC2)C1=O)C1CCS(=O)(=O)C1 (stereo unspecified)	-25	1	0	8	0
CCCC(=O)Nc1ccc2c(c1)OC[C@@H](C)N(Cc1ccc(-c3ccccn3)cc1)C[C@@H](C)[C@H](OC)CN(C)C2=O	-1	.	.	.	.
CC(=O)c1cccc(NC(=O)C2CCCC2)c1	.	0	18	8	0
CCN(CC(=O)NCc1cccs1)C(=O)CCC(=O)c1ccc(C)cc1	-20	1	18	-8	0
CCSS(=O)(=O)c1cccc2cccnc12	65*	0	.	-5	0
C[C@@H]1CCCCO[C@H](CN(C)CC2CC2)[C@H](C)CN([C@@H](C)CO)C(=O)c2cc(N(C)C)ccc2O1	2	.	.	.	.
CNC(=O)c1c(NC(=O)c2ccc(S(=O)(=O)N3CCCCC3)cc2)sc2c1CCN(C(C)C)C2	-8	0	35	28	0
COc1ccc(S(=O)(=O)N(C(=O)c2ccco2)c2cc3sc(=O)oc3c3ccccc23)cc1	29	1	1	-18	7.6*
C=C1/C=C(\C)[C@](C)(O)C[C@H](O)CC(=O)[C@H](O)[C@@H](O)[C@H](C)C[C@H](C)OC(=O)/C(C)=C/CC/C=C/[C@@H]2O[C@H]2C[C@H](C)C1	.	15*	.	-43	.
O=C(Nc1cccc(Cl)c1)N[C@@H]1CC[C@@H](CCn2cc(Cc3ccccc3)nn2)O[C@@H]1CO	27	.	.	.	.
COc1ccc(-c2cc(C(F)(F)F)c(C#N)c(SCC(=O)O)n2)cc1OC	.	1	-3	304*	.
COc1cccc(NS(=O)(=O)c2ccc3c(c2)NC(=O)CC(=O)N3)c1	-3	1	2	25	0
CCn1ccnc1CNCc1ccc(OCC(O)CN(C)Cc2ccccc2)cc1 (stereo unspecified)	47*	-1	8	6	0
CC(=O)NS(=O)(=O)c1ccc(NC(=O)c2ccc(Cl)cc2[N+](=O)[O-])cc1	8	-1	22	-16	0
Oc1cc(Cc2ccccc2)cnc1CN1CCCCC1	-1	-1	7	0	0
CC(C)(C)C(=O)Nc1cc2nn(-c3ccccc3)nc2cc1Cl	-13	.	.	.	0
O=C(COc1ccc([N+](=O)[O-])cc1)NNC(=S)NC(=O)c1ccc(Br)cc1	13	0	-127*	-15	1
CN(C)c1ccc(N=Cc2nc(-c3ccccc3)oc2O)cc1	0	-4	12	26	0
O=C(N/N=C/c1ccccc1F)c1cccc(NC(=O)c2ccccc2Cl)c1	0	0	20	-12	0
Cc1ccc2c(c1)C(=O)C(=O)N2Cc1ccc(Br)cc1	5	5.9*	.	187	0
CS(=O)(=O)Nc1ccccc1C(=O)NCCSc1ccccc1	-4	1	.	0	0
CC(C)C(NC(=O)c1ccccc1)C(=O)N1CCN(C/C=C/c2ccccc2)CC1 (stereo unspecified)	1	1	.	-5	0
c1ccc(-c2cccc(-c3ccccn3)n2)nc1	.	0	-89*	6	1
O=C(N/N=C/c1ccccn1)c1cc([N+](=O)[O-])cc([N+](=O)[O-])c1	61*	0	-36	11	0
SMILES	ARNT TACC3 PPI	Bfl-1 A1 inh	AI-2 QS mod	SUMO Mot1 rescue	aDG glyco act
CCOc1nc(-c2ccccc2)ccc1-c1noc(-c2cccs2)n1	-28	0	7	.	0
CNC1=C(N(C(C)=O)c2ccc(Br)cc2)C(=O)c2ccccc2C1=O	46*	-4	30	-8	8.7*
O=C(Nc1cccc2cccnc12)c1ccccc1Cl	.	0	12	332*	0
S=c1[nH]nc(-c2cc(-c3ccccc3)n[nH]2)n1/N=C/C(Br)=C/c1ccccc1	.	0	22	539*	0
CC(=NNC(=S)Nc1ccc(C)cc1)c1ccccn1	62*	.	.	.	2
O=C(N[C@H]1CC[C@@H](CCn2cc(C3CC3)nn2)O[C@@H]1CO)c1cccnc1	-18	.	.	.	.
C[C@H](CO)N1C[C@H](C)[C@@H](CN(C)CC2CCCCC2)Oc2ccc(NC(=O)Nc3cccc4ccccc34)cc2CC1=O	47*	.	.	.	.
Cc1ccc(S(=O)(=O)Nc2nc3ccccc3nc2N2CCOCC2)cc1	3	-1	.	46	0
CCCNC(=O)N1C[C@@H]2[C@H](c3ccccc31)[C@H](CO)N2CC1CCCCC1	3	.	.	.	.
C[C@H](CO)N1C[C@H](C)[C@H](CN(C)S(C)(=O)=O)Oc2c(NC(=O)c3ccncc3)cccc2C1=O	-5	.	.	.	.
Oc1ccc(C=NNc2ccccn2)c(O)c1	60*	.	.	.	2
Cc1ccc(Cl)c(OCCN2CCc3ccccc3C2)c1	-4	-1	22	323*	1
COc1ccc(OC)c(S(=O)(=O)NC(C)c2ccc(-n3ccnc3)cc2)c1 (stereo unspecified)	-11	13*	.	-7	0
O=C1NC(=O)C(CC(=O)N(Cc2ccco2)C2(C(=O)NC3CCCC3)CCCCC2)N1 (stereo unspecified)	1	0	17	22	0
CCCCCCn1c(=O)n2n(c1=O)[C@@H]1CN(S(=O)(=O)c3ccc(C)cc3)C[C@]1(O)[C@@H](OC(=O)NCc1ccccc1)C2	.	.	.	.	0
O=C(c1ccc2c(c1)N(Cc1ccc(F)cc1)CCS2)N1CCOCC1	8.5*	0	5	-6	0
O=c1nc2ccc(Cl)cn2c2ccc(S(=O)(=O)N3CCCCC3)cc12	-3	1	15	-22	0
C[C@@H]1CN([C@@H](C)CO)S(=O)(=O)c2ccc(C#Cc3ccccc3)cc2O[C@@H]1CN(C)S(C)(=O)=O	-1	.	.	.	.
CCOC(=O)/C=C(\C)Sc1cc(O)c2ccccc2c1O	77*	.	.	.	1
S=c1c2c(nc3nc[nH]n13)CCC2	35*	0	39	-17	0
Cc1sc2nc(-c3ccccn3)[nH]c(=O)c2c1-c1ccccc1	79*	-3	-21	-13	2
O=C(NC(=S)NNC(=O)c1cnccn1)c1ccc(Cl)cc1	54*	-1	34	-35	0
O=C(NCCCn1ccnc1)c1ccncc1	-5	-1	-3	14	0
O=C(O)c1cccc(C(=O)O)c1	-4	0	39	384*	0
